# IL-1B inflam inh: inhibitors of inflammasome signaling (IL-1 beta secretion) | THP-1 LPS/ATP IL-1B secretion, AlphaLISA, 16 h; stronger effect = lower value | activity change, % at 57.5 µM | actives 4.7% (n = 360,000) | AID 743279; in the data active means activity change below about -50%; inconclusive means mostly about -30% to -49%
#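 Secreted IL-1B measured by AlphaLISA bead assay after 16 h compound exposure of THP-1 cells; compounds (final up to 57.5 uM) added 1 h before LPS (250 ng/mL) and ATP (1.25 mM) stimulation; lower signal means less secretion.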
# ELG1 DNA repair: blocks ELG1-dependent DNA repair in HEK293T cells; Potency, µM (doses to about 46.1 µM), for the others: at the highest dose activity change, negative = inhibition, hits mostly inhibitors; HEK293T ELG1-luciferase reporter, luminescence, 16 h; DNA damage induced by 5-fluorouridine; actives 2.3% (n = 330,000); further: potency means the concentration at half of the fitted maximal effect; nearly all actives have a fitted effect of over 55% in size
#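 5-Fluorouridine DNA damage + compound/DMSO, 2,000 cells/well, 16 h, 37 °C/5% CO2. ONE-Glo, 30 min RT, luminescence. Readout = decrease in reporter signal.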
# DT40 TDP1 no CPT: qHTS for Inhibitors of human tyrosyl-DNA phosphodiesterase 1 (TDP1): qHTS in cells in absence of CPT. DT40 Tdp1-/- hTDP1 cells, no CPT, ATP luminescence, 48 h. Potency, µM (titrated, usually from 46.2 µM), inactives show at the highest dose activity change, negative = growth inhibition, actives largely listed as inhibitors. actives 15% (n = 420,000). AID 686978, 2013; further: potency means the concentration at half of the fitted maximal effect; nearly all actives have a fitted effect of over 55% in size
#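 Readout: luminescence from CellTiter-Glo after 30 min in the dark at RT. Cells: DT40 Tdp1-/- with stable hTDP1, 400/well. Exposure: compounds alone, ≥48 hr, 37 °C.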
# TDP1 cell CPT: DT40-hTDP1 cell growth loss with CPT. chicken DT40 Tdp1-/-;hTDP1 cells + 20 nM CPT, ATP luminescence, 48 h. Potency, µM (series often up to 46.2 µM), inactives show at the highest dose activity change, negative = growth inhibition, most hits filed as inhibitors. actives 12% (n = 420,000). AID 686979; further: potency means the concentration at half of the fitted maximal effect; nearly all actives have a fitted effect of over 55% in size
#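 Chicken DT40 Tdp1-/- cells stably complemented with human TDP1 were seeded at 400 cells/well in medium containing 20 nM camptothecin, exposed to pin-transferred compounds, and grown at 37 °C for at least 48 hr. Viability was read as ATP luminescence.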
# HT1080-NT tox: kills 2HG-producing HT-1080-NT fibrosarcoma cells. HT-1080-NT fibrosarcoma viability, CellTiter-Glo ATP luminescence, 48 h. Potency, µM (doses to about 46.1 µM), for inactives: at the top dose activity, negative = less viability, actives largely listed as cytotoxic. actives 1.6% (n = 360,000). AID 686970;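 further: NT is the 2HG producing partner of a matched IDH1 knockdown line; potency means the concentration at half of the fitted maximal effect; 0% = DMSO-treated cells and -100% = media-only wells without cells; nearly all actives have a fitted effect of over 55% in size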
#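 Fibrosarcoma NT cells, 750 per well in 5% FBS RPMI, were exposed to compound for 48 hours. Viability: CellTiter-Glo luminescence.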
# HT1080 IDH1KD tx: toxicity to HT-1080 IDH1 knockdown cells (counter line). HT-1080 IDH1 knockdown viability, ATP luminescence, 48 h. Potency, µM (top dose mostly 46.1 µM), inactives show at the top dose activity, negative = toxicity, actives largely listed as cytotoxic. actives 2% (n = 360,000);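 further: potency means the concentration at half of the fitted maximal effect; 0% = DMSO wells and -100% = cell-free medium wells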
#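 Using the IDH1-knockdown HT-1080 line run in the same batch and compound series as the NT line, viability after 48 h at 37 °C was determined by CellTiter-Glo luminescence and expressed as % activity.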
# * = called active by the depositor; u = inconclusive; x = no result given; [ ] = dose if it differs, or a comment. Compounds with a hit are over-represented: about 19% of the library has one in this group of screens. Unless noted, the call rests on the fitted dose curve; in most records, active means well fitted curve in the direction sought with a large enough effect; inconclusive means small, poorly fitted or top-dose-only effect, or another doubt; inactive means no such curve, though single readings can be large; an effect the other way counts as inactive or inconclusive. Unless noted, on the % scale 0 is the no-effect control and ±100 the full control effect.
SMILES,IL-1B inflam inh,ELG1 DNA repair,DT40 TDP1 no CPT,TDP1 cell CPT,HT1080-NT tox,HT1080 IDH1KD tx
S=C(NCC1CCCO1)NC1CCCC1 (stereo not given),-3,5%,-9%,19%,2%,6%
Cc1cccc(N(C(=O)c2snc(C(N)=O)c2N)C(C(=O)NCC2CCCO2)c2ccc(N(C)C)cc2)c1 (stereo not given),-16,-17%,u,29µM*,14%,14%
Cc1ccccc1-c1cc2nc(NCCCN(C)C)n(C)c(=O)c2s1,-81*,x,u,u,u,u
CSC[C@H]1CN(CCc2ccccc2)C(=O)[C@@H]1CC(=O)Nc1ccccc1,-12,x,-28%,-2%,10%,3%
COc1ccc(-c2nn(-c3ccc(F)cc3F)c3c2cnc2ccc(F)cc23)cc1,x,x,-15%,-30%,x,x
Cc1ccc(-c2ccc(/C=C3/NC(=O)NC3=O)o2)cc1[N+](=O)[O-],-8,-29%,21µM*,u,-10%,-14%
CC1CCc2c(sc3nnn(CC(=O)Nc4c(C(C)C)cccc4C(C)C)c(=O)c23)C1 (stereo not given),x,x,15µM*,u,x,x
CN(C)CCCN(C(=O)c1ccc(S(=O)(=O)N2CCCCC2)cc1)c1nc2cc3c(cc2s1)OCO3,-63*,u,u,23µM*,-17%,-4%
Cc1ccc(C(=O)c2sc(Nc3ccc(F)cc3)nc2N)c(C)c1,x,x,15µM*,13µM*,x,x
O=C(NN=C1CCCC1)c1[nH]c2ccc(Cl)cc2c1-c1ccccc1,x,u,u,u,u,12µM*
C[N+]1(CC(=O)c2ccc(Oc3ccc(C(=O)C[N+]4(C)CCOCC4)cc3)cc2)CCOCC1,x,x,-18%,-12%,x,x
Cc1ccc(NC(=O)CN(C)S(=O)(=O)c2cccc3nsnc23)c(C)c1,x,x,-20%,-28%,x,x
COc1ccc(Cn2cc(C(=O)c3ccc(Cl)cc3)c(=O)c3cc4c(cc32)OCO4)cc1,x,x,23µM*,u,x,x
O=C(NCCN1CCOCC1)c1ccc2ccccc2c1,18,u,-14%,21µM*,-7%,-15%
COc1cc(/C=N/n2c(C)n[nH]c2=S)ccc1OCc1ccc(F)cc1,7,u,18µM*,u,-2%,2%
CSc1nc(N)nc2c1ncn2CC(=O)Nc1ccc(C)c(C)c1,24,6.5µM*,15µM*,13µM*,-4%,-1%
Cc1cccc(C(=O)N2CCC(=O)N(C(COCc3cccc(C(F)(F)F)c3)Cc3ccccc3)CC2)c1 (stereo not given),u,u,u,29µM*,u,-28%
CC1CC(C)CN(C(=O)c2ccc3c(c2)N(Cc2ccccc2)CCS3)C1 (stereo not given),u,-18%,u,u,10%,-11%
Cc1[nH]c2ccccc2c1C(c1c[nH]c2ccccc12)c1c(C)[nH]c2ccccc12,x,x,16µM*,u,x,x
CCOc1ccccc1NC(=O)CSc1nc2c(c(=O)[nH]1)CCC2,x,x,u,-3%,x,x
CC(=O)N1CCN(C(=S)c2ccc(N(C)C)cc2)CC1,-9,-14%,-1%,-14%,6%,7%[9.24 µM]
Cc1ccc(OCC(=O)N(Cc2ccco2)C2CCS(=O)(=O)C2)cc1C (stereo not given),-1,16%,-27%,-7%,-1%,1%
Cc1cc(C)c(NC(=O)c2cc(S(=O)(=O)N3CCN(c4ccccc4F)CC3)ccc2F)c(C)c1,x,x,4.1µM*,u,x,x
COC(=O)C[C@H](NC(=O)Cn1cnc2c(SC)nc(N)nc21)C(=O)OC,26,12%,21%,2%,8%,3%
COc1ccc(S(=O)(=O)N2CCN(c3ccc4nnc(-c5ccc(F)cc5)n4n3)CC2)cc1,-9,18µM*,15µM*,12µM*,-21%,-23%
SMILES,IL-1B inflam inh,ELG1 DNA repair,DT40 TDP1 no CPT,TDP1 cell CPT,HT1080-NT tox,HT1080 IDH1KD tx
CCOCCn1c(CN2CCN(c3ccccc3)CC2)nc2c1c(=O)n(C)c(=O)n2C,16,x,16µM*,16µM*,-7%,-4%
CCCc1cc2c(cc1N(C)S(=O)(=O)c1ccccc1)OCO2,-18,x,3.7µM*,3.7µM*,1%,-10%
COc1cc2nc(N3CCN(C)CC3)nc(NC3CCN(C)CC3)c2cc1OC,x,x,11µM*,8.9µM*,-10%,-12%
CSc1ccc(CCNc2ncnc3onc(-c4ccc(Cl)cc4)c23)cc1,x,x,10µM*,16µM*,x,x
CC1(C)CC(=O)C(N=Nc2ccc(-c3ccccc3)cc2)=C(O)C1,-29,u,3%,-3%,4%,10%
CC(C(=O)NC(=O)NC1CCCCC1)N1CCN(C(c2ccccc2)c2ccccc2)CC1 (stereo not given),3,u,15µM*,23µM*,-1%,6%
O=c1ccn([C@@H]2O[C@H](CNS(=O)(=O)C3CC3)[C@@H](O)[C@H]2O)c(=O)[nH]1,0,x,0%,3%,7%,6%
O=C1/C(=C/c2ccccc2)CCCc2ccccc21,-19,u,u,-16%,16%,9%
Cc1cccc(OC(C)C(=O)Nc2nc(-c3ccncc3)cs2)c1 (stereo not given),61,-9%,23µM*,u,-21%,-25%
COC(=O)c1ccccc1S(=O)(=O)N(Cc1ccco1)Cc1cc2cc(OC)ccc2[nH]c1=O,14,23µM*,18µM*,u,-1%,-22%
CCCC(=O)N1CCN(c2ccc(NC(=O)C(C)(C)C)cc2Cl)CC1,0,-9%,u,21µM*,-2%,-22%
Cc1c(C(=O)Nc2ccc(S(=O)(=O)Nc3ncccn3)cc2)oc2ccc(F)cc12,-4,u,-4%,-2%,-1%,0%
CC1CCCC(NC(=O)CSC2CCCCC2)C1C (stereo not given),u,8%,u,u,-15%,0%
CSc1ccc(CN(C)CC(=O)NCc2ccccc2)cc1,u,0%,-26%,-26%,0%,0%
O=C1c2[nH]nc(-c3ccccc3O)c2C(c2cccc(OCc3ccccc3)c2)N1CCO (stereo not given),x,x,u,-1%,x,x
CC(=O)c1cccc(OCc2cc(C(=O)N(C)CCc3ccccn3)no2)c1,16,-3%,u,u,-4%,0%

# Screening data (PubChem BioAssay)
